Source: PubChem BioAssay (NCATS)
Values joined by “and” are separate entries in the source; they are usually repeats but may differ in a detail not shown here. Equal values may be shown once. Inconclusive results are not listed. Active and inactive are the calls of the source. Unless noted, the call rests on the fitted dose curve.

Tests used:
[1] = molecular target: Bile acid receptor (Homo sapiens) (UniProt Q96RI1); assay: qHTS assay for small molecule antagonists of farnesoid X receptor signaling (AID 588526); further: on the % scale 0 is the no-effect control and ±100 the full control effect
Bile acid receptor (Homo sapiens), sequence (Q96RI1 whole entry, looked up): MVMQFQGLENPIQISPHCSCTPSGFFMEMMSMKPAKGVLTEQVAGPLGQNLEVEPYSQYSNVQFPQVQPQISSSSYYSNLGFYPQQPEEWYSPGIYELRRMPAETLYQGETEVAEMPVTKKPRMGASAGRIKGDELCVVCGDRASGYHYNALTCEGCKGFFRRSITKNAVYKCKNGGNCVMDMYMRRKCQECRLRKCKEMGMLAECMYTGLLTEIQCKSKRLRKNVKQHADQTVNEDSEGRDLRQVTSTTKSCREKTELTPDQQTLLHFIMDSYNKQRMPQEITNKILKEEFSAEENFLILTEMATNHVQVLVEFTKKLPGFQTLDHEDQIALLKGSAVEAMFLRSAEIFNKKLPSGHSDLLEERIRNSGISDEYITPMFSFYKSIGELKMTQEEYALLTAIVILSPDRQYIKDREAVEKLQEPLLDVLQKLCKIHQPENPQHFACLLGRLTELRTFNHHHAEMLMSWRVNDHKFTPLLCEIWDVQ
Summary of the method: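 Concentration-response titrations were fitted to the Hill equation for half-maximal inhibition and maximal response, with data normalised to 50 uM chenodeoxycholic acid and DMSO control wells. Cells: FXR-UAS-bla HEK293T, dialyzed FBS.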

[2] = molecular target: Bile acid receptor (Homo sapiens) (UniProt Q96RI1); assay: qHTS assay for small molecule agonists of farnesoid X receptor signaling (AID 588527); conditions: HEK293T FXR-UAS-bla, beta-lactamase ratio, 16 h; stronger effect = higher value;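 further: series mostly up to about 77 µM; 0% = vehicle basal and 100% = reference agonist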
Summary of the method: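 Agonist-mode beta-lactamase reporter in GeneBLAzer FXR-UAS-bla HEK293T cells, titration up to 92 uM, 16 h exposure at 37 C, CCF4 fluorescence. Response scaled to DMSO (0%) and 100 uM chenodeoxycholic acid (100%), then Hill-fitted for EC50 and efficacy.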

[3] = molecular target: Glucocorticoid receptor (Homo sapiens) (UniProt P04150); assay: qHTS assay for small molecule agonists of glucocorticoid receptor signaling (AID 588532; active means well fitted curve in the direction sought with a large enough effect in the signal ratio, with a control signal flat; the % refers to the signal ratio;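 further: 100% = dexamethasone at 0.1 µM and 0% = DMSO only wells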); conditions: HeLa MMTV-bla, beta-lactamase ratio, agonist, 18 h; stronger effect = higher value; percent of dexamethasone control, DMSO zero
Glucocorticoid receptor (Homo sapiens), sequence (P04150 whole entry, looked up): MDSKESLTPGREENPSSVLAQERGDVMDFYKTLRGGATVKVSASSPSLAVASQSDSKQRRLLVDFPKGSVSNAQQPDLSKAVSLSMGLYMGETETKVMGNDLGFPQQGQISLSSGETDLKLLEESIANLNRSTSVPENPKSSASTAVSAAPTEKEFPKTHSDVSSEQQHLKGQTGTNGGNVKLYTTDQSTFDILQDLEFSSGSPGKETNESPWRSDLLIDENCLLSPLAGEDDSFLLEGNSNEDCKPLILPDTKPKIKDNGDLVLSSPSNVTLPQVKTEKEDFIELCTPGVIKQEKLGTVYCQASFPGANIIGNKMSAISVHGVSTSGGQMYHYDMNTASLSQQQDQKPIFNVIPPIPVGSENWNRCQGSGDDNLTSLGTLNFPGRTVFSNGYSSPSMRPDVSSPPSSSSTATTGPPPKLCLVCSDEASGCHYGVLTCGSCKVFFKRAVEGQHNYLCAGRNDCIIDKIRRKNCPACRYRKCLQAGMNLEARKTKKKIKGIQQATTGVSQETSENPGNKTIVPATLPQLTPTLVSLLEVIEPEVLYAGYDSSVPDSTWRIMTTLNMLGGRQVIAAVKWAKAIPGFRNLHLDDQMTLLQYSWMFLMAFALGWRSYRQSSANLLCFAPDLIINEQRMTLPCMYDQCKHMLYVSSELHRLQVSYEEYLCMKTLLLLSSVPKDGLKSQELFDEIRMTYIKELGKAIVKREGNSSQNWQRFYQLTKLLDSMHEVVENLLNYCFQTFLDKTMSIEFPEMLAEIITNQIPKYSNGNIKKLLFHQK
Summary of the method: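 Titration series, up to 92 uM, applied to GRE-bla HeLa cells for 18 h at 37 C. Detection by CCF4 FRET substrate after 2 h at RT.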

[4] = molecular target: Glucocorticoid receptor (Homo sapiens) (UniProt P04150); assay: qHTS assay for small molecule antagonists of glucocorticoid receptor signaling (AID 588533; active means well fitted inhibition curve with a large enough effect in the signal ratio, with a control signal flat, not every such curve was filed as active; the % refers to the signal ratio;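 further: cells stimulated with 2 nM dexamethasone as agonist; on the % scale 0 is the no-effect control and ±100 the full control effect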)
Summary of the method: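 Antagonist-mode qHTS: compound titrations added to GRE-bla HeLa cells, then dexamethasone 2 nM final; 18 h, 37 C. CCF4 FRET fluorescence normalized to dexamethasone and DMSO; IC50 from Hill fit.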

[5] = molecular target: Peroxisome proliferator-activated receptor delta (Homo sapiens) (UniProt Q03181); assay: qHTS assay for small molecule agonists of peroxisome proliferator-activated receptor delta signaling (AID 588534);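 further: 0% = DMSO basal wells and 100% = positive control agonist at 10 µM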
Peroxisome proliferator-activated receptor delta (Homo sapiens), sequence (Q03181 whole entry, looked up): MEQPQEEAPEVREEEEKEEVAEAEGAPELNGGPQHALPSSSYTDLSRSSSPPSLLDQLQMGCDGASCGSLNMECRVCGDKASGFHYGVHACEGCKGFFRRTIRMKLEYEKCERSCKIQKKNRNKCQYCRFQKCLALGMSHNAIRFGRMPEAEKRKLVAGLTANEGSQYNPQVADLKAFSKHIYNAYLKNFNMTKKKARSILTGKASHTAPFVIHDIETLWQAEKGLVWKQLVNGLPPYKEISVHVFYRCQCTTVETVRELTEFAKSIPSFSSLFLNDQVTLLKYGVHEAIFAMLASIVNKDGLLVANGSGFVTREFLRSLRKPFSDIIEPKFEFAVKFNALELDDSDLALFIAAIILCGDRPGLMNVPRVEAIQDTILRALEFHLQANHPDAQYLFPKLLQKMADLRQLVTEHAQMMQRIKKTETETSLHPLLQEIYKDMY
Summary of the method: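 EC50 and efficacy values derive from Hill fits of a concentration series in a beta-lactamase reporter cell assay. Exposure is 18 hrs at 37 C, with CCF4 fluorescence as the readout.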

[6] = qHTS assay for small molecule antagonists of peroxisome proliferator-activated receptor delta signaling (AID 588535; active means well fitted inhibition curve with a large enough effect in the signal ratio, with a control signal flat, not every such curve was filed as active; the % refers to the signal ratio;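 on max response: cells co-treated with a PPAR-delta agonist as stimulator during compound exposure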); conditions: HEK293T PPARd-UAS-bla, beta-lactamase FRET ratio, 18 h; 460 nm channel
Summary of the method: (§1)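 Compounds tested in titration on PPAR-delta-UAS-bla HEK293T cells grown in charcoal/dextran-stripped serum (2%); beta-lactamase activity read via CCF4 emission at 460 and 530 nm.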

[7] = molecular target: Peroxisome proliferator-activated receptor delta (Homo sapiens) (UniProt Q03181); assay: as above
Summary of the method: as §1

[8] = molecular target: Peroxisome proliferator-activated receptor gamma (Homo sapiens) (UniProt P37231); assay: qHTS assay for small molecule antagonists of peroxisome proliferator-activated receptor gamma signaling (AID 588537; active means well fitted inhibition curve with a large enough effect in the signal ratio, with a control signal flat, not every such curve was filed as active; the % refers to the signal ratio;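 further: reporter cells co-stimulated with 50 nM rosiglitazone agonist during compound treatment; % of control where 0% means no effect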)
Peroxisome proliferator-activated receptor gamma (Homo sapiens), sequence (P37231 whole entry, looked up): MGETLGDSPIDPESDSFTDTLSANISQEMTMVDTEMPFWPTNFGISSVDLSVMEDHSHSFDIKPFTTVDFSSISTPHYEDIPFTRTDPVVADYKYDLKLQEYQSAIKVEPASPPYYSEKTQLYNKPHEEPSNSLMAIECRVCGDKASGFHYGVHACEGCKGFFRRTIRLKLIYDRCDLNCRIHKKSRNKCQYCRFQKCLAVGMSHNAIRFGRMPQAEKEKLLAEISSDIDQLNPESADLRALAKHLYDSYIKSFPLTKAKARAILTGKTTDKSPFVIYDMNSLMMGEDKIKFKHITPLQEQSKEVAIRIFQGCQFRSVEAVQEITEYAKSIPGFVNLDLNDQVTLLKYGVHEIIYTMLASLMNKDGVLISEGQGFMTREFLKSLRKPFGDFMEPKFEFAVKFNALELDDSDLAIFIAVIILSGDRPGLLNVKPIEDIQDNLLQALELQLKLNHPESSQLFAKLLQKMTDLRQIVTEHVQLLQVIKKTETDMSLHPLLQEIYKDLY
Summary of the method: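 HEK293 cells, PPAR-gamma-UAS-bla, 3000/well. Pre-incubation 6-6.5 h, 37 C. Compound titration with rosiglitazone 50 nM final, 16 h. CCF4 dye, 2 h RT, dual-emission fluorescence.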

[9] = molecular target: Vitamin D3 receptor (Homo sapiens) (UniProt P11473); assay: qHTS assay for small molecule antagonists of vitamin D receptor signaling (AID 588541);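 further: receptor activated by calcitriol during compound treatment; series mostly up to about 77 µM; on the % scale 0 is the no-effect control and ±100 the full control effect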
Vitamin D3 receptor (Homo sapiens), sequence (P11473 whole entry, looked up): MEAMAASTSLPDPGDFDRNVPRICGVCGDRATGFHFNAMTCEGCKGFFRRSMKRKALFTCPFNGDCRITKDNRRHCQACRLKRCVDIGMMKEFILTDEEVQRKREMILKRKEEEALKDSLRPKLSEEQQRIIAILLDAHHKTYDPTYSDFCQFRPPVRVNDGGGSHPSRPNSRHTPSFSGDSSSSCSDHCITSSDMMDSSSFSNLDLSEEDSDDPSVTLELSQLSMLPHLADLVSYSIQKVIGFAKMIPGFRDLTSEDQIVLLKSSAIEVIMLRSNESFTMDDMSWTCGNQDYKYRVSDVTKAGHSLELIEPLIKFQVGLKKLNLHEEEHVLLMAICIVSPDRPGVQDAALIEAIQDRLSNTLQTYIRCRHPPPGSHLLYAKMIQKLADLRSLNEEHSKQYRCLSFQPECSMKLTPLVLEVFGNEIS
Summary of the method: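 VDR-UAS-bla HEK293T cells (2000/well, 2% charcoal-stripped FBS) were treated with titrated compounds plus 1-alpha,25-dihydroxyvitamin D3 (50 nM or 3 nM final) for 16 h at 37 C. CCF4 beta-lactamase fluorescence was read; Hill fits gave IC50.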

[10] = qHTS assay for small molecule antagonists of retinoid X receptor alpha signaling (AID 588546; active means well fitted inhibition curve with a large enough effect in the signal ratio, with a control signal flat, not every such curve was filed as active; the % refers to the signal ratio;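 further: cells stimulated with 9-cis-retinoic acid as agonist; on the % scale 0 is the no-effect control and ±100 the full control effect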); conditions: HEK293T RXRa-UAS-bla, beta-lactamase ratio, antagonist mode; measured here: W530 green channel, cytotoxicity proxy
Summary of the method: (§2)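 Beta-lactamase reporter inhibition, read as CCF4 fluorescence ratio (ex 405, em 460/530 nm) after 2 h at RT. HEK293T UAS-bla cells, 2500/well, were stimulated with 9-cis-RA at 500 or 100 nM final alongside test compound for 18 h at 37 C.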

[11] = molecular target: Retinoic acid receptor RXR-alpha (Homo sapiens) (UniProt P19793); assay: as above; conditions: HEK293T RXRa-UAS-bla, beta-lactamase ratio, antagonist mode
Retinoic acid receptor RXR-alpha (Homo sapiens), sequence (P19793 whole entry, looked up): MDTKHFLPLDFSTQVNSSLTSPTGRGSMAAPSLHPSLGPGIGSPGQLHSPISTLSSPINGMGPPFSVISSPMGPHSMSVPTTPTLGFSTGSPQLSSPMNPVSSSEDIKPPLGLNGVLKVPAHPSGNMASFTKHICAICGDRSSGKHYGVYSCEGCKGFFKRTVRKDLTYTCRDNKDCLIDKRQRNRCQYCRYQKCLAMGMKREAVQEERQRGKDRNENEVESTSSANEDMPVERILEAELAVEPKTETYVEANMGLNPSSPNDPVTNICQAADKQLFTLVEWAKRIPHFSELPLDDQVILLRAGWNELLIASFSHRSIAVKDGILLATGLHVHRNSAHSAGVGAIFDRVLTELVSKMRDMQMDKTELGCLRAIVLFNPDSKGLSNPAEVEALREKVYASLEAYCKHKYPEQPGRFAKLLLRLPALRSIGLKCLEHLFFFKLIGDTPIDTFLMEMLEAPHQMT
Summary of the method: as §2

[12] = molecular target: Voltage-gated inwardly rectifying potassium channel KCNH2 (Homo sapiens) (UniProt Q12809); assay: qHTS Assay for Small Molecule Inhibitors of the Human hERG Channel Activity (AID 588834; active means well fitted curve in the direction sought with a large enough effect; an effect the other way counts as inactive or inconclusive;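 further: lower thallium flux fluorescence means stronger hERG block; nearly all actives have a fitted effect of over 50% in size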; further: potency means the concentration at half of the fitted maximal effect)
Voltage-gated inwardly rectifying potassium channel KCNH2 (Homo sapiens), sequence (Q12809 whole entry, looked up): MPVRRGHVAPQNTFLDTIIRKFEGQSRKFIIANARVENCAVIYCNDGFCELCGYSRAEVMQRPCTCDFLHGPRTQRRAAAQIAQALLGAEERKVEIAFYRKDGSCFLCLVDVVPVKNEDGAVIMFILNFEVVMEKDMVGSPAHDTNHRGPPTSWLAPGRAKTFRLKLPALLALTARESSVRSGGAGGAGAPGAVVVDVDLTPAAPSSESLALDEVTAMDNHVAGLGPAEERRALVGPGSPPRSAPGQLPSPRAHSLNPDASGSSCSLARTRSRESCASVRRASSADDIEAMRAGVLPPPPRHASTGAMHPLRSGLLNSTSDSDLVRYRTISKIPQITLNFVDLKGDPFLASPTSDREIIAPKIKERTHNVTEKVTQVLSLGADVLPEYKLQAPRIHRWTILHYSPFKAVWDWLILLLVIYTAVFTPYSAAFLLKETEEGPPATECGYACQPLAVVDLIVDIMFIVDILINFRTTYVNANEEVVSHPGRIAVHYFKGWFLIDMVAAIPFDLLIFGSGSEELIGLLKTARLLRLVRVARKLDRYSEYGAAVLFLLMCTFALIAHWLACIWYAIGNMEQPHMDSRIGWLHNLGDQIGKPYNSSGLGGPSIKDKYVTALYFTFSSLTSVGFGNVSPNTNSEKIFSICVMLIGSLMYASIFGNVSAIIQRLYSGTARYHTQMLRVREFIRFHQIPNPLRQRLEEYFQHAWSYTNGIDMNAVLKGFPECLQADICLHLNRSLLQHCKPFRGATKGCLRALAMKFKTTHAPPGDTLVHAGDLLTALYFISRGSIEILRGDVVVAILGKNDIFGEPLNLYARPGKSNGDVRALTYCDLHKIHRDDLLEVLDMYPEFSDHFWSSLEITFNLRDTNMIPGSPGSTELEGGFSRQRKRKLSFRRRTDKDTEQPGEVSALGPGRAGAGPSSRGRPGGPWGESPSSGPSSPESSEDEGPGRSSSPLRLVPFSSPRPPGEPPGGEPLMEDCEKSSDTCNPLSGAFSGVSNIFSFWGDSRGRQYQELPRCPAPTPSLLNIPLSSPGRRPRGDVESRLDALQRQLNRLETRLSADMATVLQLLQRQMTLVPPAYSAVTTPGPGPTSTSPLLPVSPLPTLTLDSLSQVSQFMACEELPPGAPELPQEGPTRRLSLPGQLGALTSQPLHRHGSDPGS
Summary of the method: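 hERG block measured as reduced thallium-dye (FluxOR) fluorescence after stimulation buffer addition, read over 2 min. Cells were hERG-BacMam-transduced U2OS exposed to compound ~10 min […]; concentration-response fitted with Hill equation for AC50.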

[13] = molecular target: Peroxisome proliferator-activated receptor gamma (Homo sapiens) (UniProt P37231); assay: qHTS assay for small molecule agonists of peroxisome proliferator-activated receptor gamma signaling (AID 588536; active means well fitted curve in the direction sought with a large enough effect in the signal ratio, with a control signal flat, not every such curve was filed as active; the % refers to the signal ratio;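 further: 0% = DMSO basal wells and 100% = rosiglitazone at 2 µM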)
Summary of the method: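 This is an agonist-mode beta-lactamase reporter assay in HEK293 PPAR-gamma-UAS-bla cells with 1% charcoal/dextran FBS. Compound titrations ran 16 h at 37 C before CCF4 detection. EC50 and efficacy are Hill fits scaled to 2 uM rosiglitazone (100%) and DMSO basal.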

[14] = molecular target: Thyroid hormone receptor beta (Homo sapiens) (UniProt P10828); assay: qHTS assay for small molecule antagonists of thyroid hormone receptor beta signaling (AID 588547; active means well fitted inhibition curve with a large enough effect in the signal ratio, with a control signal flat, not every such curve was filed as active; the % refers to the signal ratio); conditions: TR-UAS-bla HEK293, beta-lactamase ratio, antagonist mode, 18 h
Summary of the method: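 TR-UAS-bla GripTite HEK293 cells in 2% charcoal/dextran FBS medium were preincubated 4 h at 37 C, given compound (0.59 nM to 92 uM) plus 0.4 nM T3 (final) for 18 h, then CCF4 for 2 h at RT; Hill fit gave IC50.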

[15] = molecular target: Luciferin 4-monooxygenase (Photinus pyralis) (UniProt P08659); assay: Biochemical firefly luciferase enzyme assay for NPC (AID 624030; active means well fitted curve in the direction sought with a large enough effect; an effect the other way counts as inactive or inconclusive;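 further: purified P. pyralis luciferase at 10 nM with luciferin and ATP substrate; series mostly up to about 59 µM; 0% = DMSO and -100% = full luciferase inhibition by PTC124 control; nearly all actives have a fitted effect of over 70% in size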)
Luciferin 4-monooxygenase (Photinus pyralis), sequence (P08659 whole entry, looked up): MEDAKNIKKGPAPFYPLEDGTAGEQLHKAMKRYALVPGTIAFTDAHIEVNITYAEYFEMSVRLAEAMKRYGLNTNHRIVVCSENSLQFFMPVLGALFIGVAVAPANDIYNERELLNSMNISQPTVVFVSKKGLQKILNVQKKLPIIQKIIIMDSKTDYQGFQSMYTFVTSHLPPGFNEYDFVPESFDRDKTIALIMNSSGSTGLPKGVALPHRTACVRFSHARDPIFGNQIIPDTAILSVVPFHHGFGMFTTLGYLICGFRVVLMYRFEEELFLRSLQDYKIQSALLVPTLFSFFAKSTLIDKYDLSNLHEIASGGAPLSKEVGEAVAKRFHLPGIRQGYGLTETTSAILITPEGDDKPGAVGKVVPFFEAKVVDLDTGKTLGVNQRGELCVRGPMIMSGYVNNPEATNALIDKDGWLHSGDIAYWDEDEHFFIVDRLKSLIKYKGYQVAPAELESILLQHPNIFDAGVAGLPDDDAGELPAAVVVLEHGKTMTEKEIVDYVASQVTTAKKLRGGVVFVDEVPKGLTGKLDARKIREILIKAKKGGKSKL
Summary of the method: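 Counter-screen for direct inhibition of the luciferase enzyme by approved-drug library compounds, run at 10 nM enzyme in 50 mM Tris acetate (final). Luminescence was read within 5 min of enzyme-buffer addition and normalized to PTC124 versus DMSO (0%).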

[16] = qHTS assay for small molecule agonists of retinoid X receptor alpha signaling (AID 588544); conditions: HEK293T RXRa-UAS-bla, beta-lactamase reporter, 18 h; 530 nm emission;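 on activation: 0% = DMSO basal wells and 100% = reference agonist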
[17] = molecular target: Retinoic acid receptor RXR-alpha (Homo sapiens) (UniProt P19793); assay: as above
[18] = molecular target: Thyroid hormone receptor beta (Homo sapiens) (UniProt P10828); assay: qHTS assay for small molecule agonists of thyroid hormone receptor beta signaling (AID 588545);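 further: 0% = DMSO only and 100% = 10 nM T3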
Summary of the method: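 Efficacy and EC50 values derive from Hill fits of qHTS titration data, normalized to 10 nM T3 and DMSO-only wells. HEK 293 reporter cells were stimulated for 18 hrs at 37 C, with beta-lactamase activity measured by CCF4 fluorescence.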

[19] = S16 Schwann cell viability assay (CellTiter-Glo assay) (AID 624031; active means well fitted curve in the direction sought with a large enough effect; an effect the other way counts as inactive or inconclusive;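 further: native untransfected S16 rat Schwann cells; cellular ATP luminescence as a viability measure; series mostly up to about 58 µM; plate controls were DMSO-treated cells for no effect and cell-free wells for full effect; nearly all actives have a fitted effect of over 70% in size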)
Summary of the method: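 Following overnight culture in 10% FBS DMEM, parental S16 rat Schwann cells are dosed for 24 h at 37 °C. Viability is read as CellTiter-Glo luminescence and expressed as % activity relative to DMSO (0%) and no-cell wells.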

[20] = S16 Schwann cell PMP22 intronic element firefly luciferase assay (AID 624032; active means well fitted curve in the direction sought with a large enough effect; an effect the other way counts as inactive or inconclusive;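 further: series mostly up to about 58 µM; plate controls were DMSO for no effect and PTC124 positive control mean for full effect; nearly all actives have a fitted effect of over 30% in size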)
Summary of the method: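 Rat S16 Schwann cells stably carrying a PMP22 intronic element-driven Fluc reporter were seeded overnight, then exposed to compounds for 24 h at 37 °C. Luminescence was normalized to PTC124 (positive control) and DMSO (0% activity).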

Clc1cnc(Oc2ccc(Oc3ncc(Cl)cc3Cl)cc2)c(Cl)c1
17%: max response [6]
-4.82%: max response [10]
inactive: outcome [1] | activation [2] 0.177% | activation [3] -2.42% | Potency [4] | outcome [5] | Potency [7] | Potency [8] | Potency [9] | max response [11] -16.8% | Potency [12]

CCCCCCCCCCCCCC(=O)OC(C)C
inactive: activation [2] -0.914% | outcome [5]

O=C(Oc1ccccc1)c1cccc(C(=O)Oc2ccccc2)c1
inactive: activation [2] 0.748%

CC(C)(C)C(O)C(Oc1ccc(Cl)cc1)n1cncn1 (centres undefined)
inactive: outcome [13] | Potency [8] | Potency [9] | max response [11] -0.566% | activity change % (negative = inhibition) [14] -8.05% | Potency [15]
-12.3%: max response [10]

CN(C)[C@@H]1C(=O)C(C(N)=O)=C(O)[C@@]2(O)C(=O)C3=C(O)c4c(O)cccc4[C@@](C)(O)[C@H]3[C@H](O)[C@@H]12
16.2% and 7.17% and 21.1%: max response [10]
10.7% and 6.3% and 19.5%: max response [16]
inactive: outcome [13] | Potency [8] | Potency [17] | outcome [18] | max response [11] -9.03% and -41.7% and -15.3% | activity change % (negative = inhibition) [14] 2.86% and -5.16% and -23.7% | Potency [12] | Potency [15] | Potency [19] | Potency [20]

O=S(=O)(c1ccc(Cl)cc1)c1ccc(Cl)cc1
inactive: activation [3] -2.41% and 8.97% | Potency [4] | outcome [5] | Potency [7] | outcome [13] | Potency [9] | Potency [17] | outcome [18] | max response [11] -23.5% and -4.94% and -14.2% | activity change % (negative = inhibition) [14] 9.09% and 5.78% and 14.1% | Potency [15]
-8.84% and -18.1% and 9.46%: max response [6]
active: Potency [12] 44.7 µM
-4.56% and -1.98%: max response [16]
-9.45% and -15.5% and -9.97%: max response [10]

OCCCBr
-9.62%: max response [10]
-10.8%: max response [16]
inactive: activation [3] -1.2% | Potency [4] | outcome [13] | Potency [8] | Potency [9] | Potency [17] | outcome [18] | max response [11] -5.03% | activity change % (negative = inhibition) [14] -1.82% | Potency [12] | Potency [15]

CC(C)(c1ccc(O)cc1)c1ccc(O)cc1
0.616% and 8.18%: max response [16]
inactive: outcome [5] | Potency [8] | Potency [17] | activity change % (negative = inhibition) [14] -3.91% | Potency [12]

CCOCCOC(C)=O
-4.94%: max response [10]
-8.15%: max response [16]
inactive: activation [3] -2.6% | Potency [4] | outcome [5] | outcome [13] | Potency [8] | Potency [9] | Potency [17] | max response [11] 11% | activity change % (negative = inhibition) [14] 9.89% | Potency [12] | Potency [15]

Nc1ccc(O)c([N+](=O)[O-])c1
inactive: outcome [5]

O=c1cc(-c2ccccc2)oc2ccccc12
inactive: outcome [5]

C=CCNC(N)=S
inactive: outcome [5]

CC(C)Oc1cccc(NC(=O)c2ccccc2C(F)(F)F)c1
0.398%: max response [10]
inactive: activation [3] -4.03% | Potency [4] | outcome [5] | Potency [9] | outcome [18] | max response [11] -12.2% | activity change % (negative = inhibition) [14] -3.3% | Potency [15]

CC(C)C(C)(C)C(C)(C)C(C)(C)S
inactive: outcome [5]

O=C(O)c1cc(Oc2ccc(C(F)(F)F)cc2Cl)ccc1[N+](=O)[O-]
11.8%: max response [16]
-4.23%: max response [10]
inactive: Potency [4] | outcome [13] | Potency [17] | outcome [18] | max response [11] -9.38% | activity change % (negative = inhibition) [14] -21.5% | Potency [15]

O=C1NS(=O)(=O)c2ccccc21
inactive: outcome [5]
